The source made the active and inactive calls. How the source made its calls: active means hit-call score of the fitted dose curve at least 0.9, where 1 is the maximum; inactive means score below 0.9.
System: TTR (gene 7276)
Experiment: CCTE_GLTED_hTTR_0.125uM: CCTE's human Transthyretin (hTTR) Inhibition Assay, with 0.125uM TTR, Great Lakes Toxicology and Ecology Division (GLTED) Lab (AID 2284431);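 further: hits lower the fluorescence signal relative to DMSO baseline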
Summary of the method: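 Activity is defined as decreased ANSA fluorescence (ex 380, em 475) from human transthyretin, 0.125uM, following 2-hour chemical exposure in a cell-free setup, with DMSO as baseline.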

`N#Cc1c[nH]cc1-c1cccc2c1OC(F)(F)O2` was tested. Which AC50 did it give?
Its AC50 is 0.5 µM (active).

With `O=C1C2CC=CCC2C(=O)N1SC(Cl)(Cl)Cl` (centres undefined) as the compound, how does the AC50 read?
Its AC50 is 21.1 µM (active).

`COc1cc(Cl)c(OC)cc1Cl` was tested. Which AC50 did it give?
The AC50 was 4.26 µM (active).

How did the AC50 turn out when `CO/N=C(/C1=NOCCO1)c1ccccc1Oc1ncnc(Oc2ccccc2Cl)c1F` was run?
Its AC50 is 5.22 µM (active).

`CCOP(=O)(OCC)Oc1nc(Cl)c(Cl)cc1Cl` was tested. Which AC50 did it give?
The AC50 was 0.395 µM (active).

With `CCOc1nc(C(Cl)(Cl)Cl)ns1` as the compound, how does the AC50 read?
The AC50 was 5.26 µM (active).

For `Cn1c(-c2ccccc2)cc(-c2ccccc2)[n+]1C`, which AC50 is on record?
The AC50 was 27.8 µM (active).

`CC(C)NC(=O)N1CC(=O)N(c2cc(Cl)cc(Cl)c2)C1=O` was tested. Which AC50 did it give?
The AC50 was 2.51 µM (active).

With `COP(=S)(OC)Oc1ccc([N+](=O)[O-])c(C)c1` as the compound, how does the AC50 read?
Its AC50 is 8.85 µM (active).
